About 420 (8.8%) of roughly 4,800 compounds showed an effect of 50% or more. The entries come from a sample that favours strong results as a whole.
The compounds below were run on Plasmodium falciparum (assay: Confirmatory screen in NF54 nanoGlo assay, in single point, at 2uM, 72h). Details: timepoint 72 hour.
Format: functional, Erythrocyte
With `CC[C@H]1Cn2c(C(=O)N3CCN(c4ccccn4)CC3)cc3c(Cl)ccc(c32)O1` the “% Inhibition” value was -8%.
For `Cc1cc(C)nc([C@@H](C#N)C(=O)c2ccnc(OCC(F)F)c2)n1`, the “% Inhibition” value was -7%.
`CN(Cc1nnc[nH]1)C(=O)C1(C)CCC1` was tested, and the “% Inhibition” value was -11%.
`COc1cc(OC)cc(C(=O)Nc2ccc3nc(N4CCC(C)CC4)cc(C)c3c2)c1` was tested, and the “% Inhibition” value was 47%.
`CC[C@H]1Cn2c(C(=O)N3CCN(C(=O)c4ccco4)CC3)cc3c(Cl)ccc(c32)O1` was tested, and the “% Inhibition” value was -17%.
With `Clc1ccc(-c2noc(C3CNC3)n2)cc1` the “% Inhibition” value was 21%.
For `Cc1nc(CC(=O)Nc2cc(C3CC3)nn2-c2ccccc2)cs1`, the “% Inhibition” value was 1%.
In the case of `O[C@@H](Cc1ccc2ccccc2n1)c1ccccc1`, the “% Inhibition” value is reported as -5%.
For `C1CCC(Nc2nc3nonc3nc2N2CCCCC2)CC1`, the “% Inhibition” value was 1%.
For `Cc1ccc(NC(=O)c2c(C)nc3sc(C(=O)NCc4ccccc4)c(N)c3c2-c2cccs2)c(C)c1`, the “% Inhibition” value was 2%.
`Cc1c(C(=O)NCCc2ccc(Cl)cc2)oc2ccc3c(c12)[C@@H](O)CC(C)(C)O3` was tested, and the “% Inhibition” value was 4%.
In the case of `O=C(c1ccccc1OCC1CC1)N1CC(O)C1`, the “% Inhibition” value is reported as -5%.
With `Cc1ccsc1-c1noc([C@@H]2COCCN2C)n1` the “% Inhibition” value was -7%.
In the case of `CCCn1c(C)cnc1C1CN(S(=O)(=O)c2ccc(C)c(F)c2)C1`, the “% Inhibition” value is reported as -6%.
For `O=C1CCCc2nc3[nH]n(-c4ccccc4)c(=O)c3cc21`, the “% Inhibition” value was 8%.
With `CCN(CC)c1ncnc(N(C)Cc2ccccc2)c1N` the “% Inhibition” value was 2%.
In the case of `CC(C)(C(=O)Nc1nccs1)c1cccnc1`, the “% Inhibition” value is reported as -2%.
In the case of `CN(Cc1ccc(-c2ccccc2)cc1)c1cc([C@H]2C[C@@H](N)C2)nc(N)n1`, the “% Inhibition” value is reported as 49%.
In the case of `CC(CC1OCC(C[N+]2(Cc3ccccc3)CCCCC2)O1)CC(C)(C)C` (stereo unspecified), the “% Inhibition” value is reported as 57%.
`C[C@]1(C(=O)O)Nc2ccccc2-c2nc(=O)c(-c3ccccc3)nn21` was tested, and the “% Inhibition” value was -2%.
`CC#CCCC(=O)Nc1ccc(OC)cc1` was tested, and the “% Inhibition” value was -5%.
With `CN(Cc1nccn1C)C(=O)c1cc2ccccc2[nH]1` the “% Inhibition” value was 5%.
`O=S(=O)(c1ccc(F)c(Cl)c1)N1CC[C@H](Oc2ccncc2Cl)C1` was tested, and the “% Inhibition” value was 75%.
In the case of `CN(CC(=O)N(C)C1CCC(c2ccccc2)CC1)c1cnccn1` (stereo unspecified), the “% Inhibition” value is reported as -8%.
`Cc1ccc(-c2cc(O)cc(CC[C@H]3CCCCN3)c2)c(C)n1` was tested, and the “% Inhibition” value was 53%.
With `O=C(NCC1CCOCC1)c1ccc2n[nH]c(=O)n2c1` the “% Inhibition” value was -1%.
`COc1ccc([C@H](CNC(=O)c2ccccc2)N2CCC(c3ccccc3)=N2)cc1` was tested, and the “% Inhibition” value was -3%.
In the case of `COc1cc(NC(=O)N2CC(c3noc(-c4ccccc4)n3)C2)cc(OC)c1OC`, the “% Inhibition” value is reported as 2%.
With `CCCc1nc(N2CCCN(C(=O)C3CCCCC3)CC2)c2c(C)nn(-c3ccccc3)c2n1` the “% Inhibition” value was 0%.
For `COc1ccc(CCc2nc(NC(=O)c3nc(C)sc3C)n[nH]2)cc1OC`, the “% Inhibition” value was 65%.
For `Cc1cc(-c2ccccc2)cc(-c2ccccc2)c1-c1cc(-c2ccccc2)cc(-c2ccccc2)n1`, the “% Inhibition” value was -10%.
With `COc1ccc(CNC(=O)Cn2c(=O)n(Cc3cccc(OC)c3)c(=O)c3sccc32)cc1` the “% Inhibition” value was 1%.
`O=S(=O)(Cc1ccccc1)Nc1nnc[nH]1` was tested, and the “% Inhibition” value was -1%.
With `Fc1ccc(C2=C[C@@H](c3ccc(Cl)cc3)N3N=C(c4ccc(Cl)cc4)NC3=N2)cc1` the “% Inhibition” value was 99%.
In the case of `CCOc1ccc(C2c3[nH]c4ccccc4c3C[C@H]3C(=O)N(C4CCN(Cc5ccccc5)CC4)CC(=O)N23)cc1OC` (stereo partly specified), the “% Inhibition” value is reported as 80%.
In the case of `CCNc1nc(C)cc(Nc2ccc(NS(=O)(=O)c3c(C)noc3C)cc2)n1`, the “% Inhibition” value is reported as 92%.
`O=C(O)c1csc(-c2csc(CCN3C(=O)c4ccccc4C3=O)n2)n1` was tested, and the “% Inhibition” value was 3%.
For `CC(C)NC(=O)C(=O)Nc1nccs1`, the “% Inhibition” value was -14%.
In the case of `CC(C)CNC(=O)N1CCCC[C@H]1c1noc(COc2ccc(F)cc2)n1`, the “% Inhibition” value is reported as -9%.
`Cn1c(=O)c2ccnn2c2ccc(C(=O)NC3CCN(Cc4ccccc4)CC3)cc21` was tested, and the “% Inhibition” value was 23%.
With `Brc1ccc(NCc2[nH]nnc2-c2ccccc2)cc1` the “% Inhibition” value was 2%.
With `CCN(CC)CC(O)COc1c(Br)cc(C(C)(C)c2cc(Br)c(OCC(O)CN(CC)CC)c(Br)c2)cc1Br` (stereo unspecified) the “% Inhibition” value was 99%.
With `Cc1nc2ccccc2n1CCC(=O)N1CCN(Cc2ccc3c(c2)OCO3)CC1` the “% Inhibition” value was 2%.
With `Cc1cnc(NC(=O)C(=O)N2CCC[C@H](n3cccn3)C2)s1` the “% Inhibition” value was -4%.
`Cc1cc(C)n2cc(COC(=O)Cn3c(C)cc4ccccc43)nc2n1` was tested, and the “% Inhibition” value was -2%.
`C=C1C(C)C2C(Cc3c[nH]c4ccccc34)NC(=O)C23C(=O)CC(O)C(O)CC(C)C/C=C/C3C1O` (stereo unspecified) was tested, and the “% Inhibition” value was 44%.
`Cc1c(S(=O)(=O)N2CCC[C@H](C(=O)NC3CC3)C2)cnn1C` was tested, and the “% Inhibition” value was -4%.
In the case of `Oc1c(-n2cncn2)cnc2ncnn12`, the “% Inhibition” value is reported as -7%.
`COc1cc(N)ccc1OCC(F)F` was tested, and the “% Inhibition” value was 2%.
In the case of `CCOc1ccc(Nc2c3ccccc3nc3ccccc23)cc1`, the “% Inhibition” value is reported as 86%.
In the case of `Cc1cc(NS(=O)(=O)c2cccs2)n(-c2ccncc2)n1`, the “% Inhibition” value is reported as 2%.
`CCN1C(=O)[C@@]2(CC(=O)Nc3c2c(C)nn3-c2ncnc3nc[nH]c23)c2cc(C)ccc21` was tested, and the “% Inhibition” value was 2%.
`C[C@@H](CN)N(C)c1ccnc2cc(Br)cnc12` was tested, and the “% Inhibition” value was 98%.
`c1cc(Cn2cnc3c2CCCC3)cs1` was tested, and the “% Inhibition” value was -15%.
With `CCn1nc(C)c(CN(C)C(=O)c2nn3cccnc3c2Cl)c1C` the “% Inhibition” value was -2%.
`Clc1ccc(NC2(c3noc([C@@H]4CCCCO4)n3)CCC2)cc1` was tested, and the “% Inhibition” value was 5%.
With `COc1ccccc1C(=O)NC1=C(C)Nc2ncnn2[C@H]1c1c[nH]c2ccccc12` the “% Inhibition” value was -5%.
`Cc1ccc(N2CCCC2)c(C(=O)N2CCN(Cc3c(C)nc4cc(C)ccn34)CC2)c1` was tested, and the “% Inhibition” value was 3%.
In the case of `O=c1[nH]c(=O)n(S(=O)(=O)c2ccccc2)cc1F`, the “% Inhibition” value is reported as 92%.
For `C[C@@H](CC(=O)Nc1cncnc1-n1cccn1)c1ccccc1`, the “% Inhibition” value was -3%.
`CC(C)NC(=O)[C@H](C)N(C)Cc1nccn1CC(F)(F)F` was tested, and the “% Inhibition” value was -1%.
With `CCNC(=O)C[C@H]1CCCCN1C(=O)C1CCN(Cc2csc(C)n2)CC1` the “% Inhibition” value was -1%.
For `C[C@@]1(C(=O)NCc2ccccc2)Cn2nc(-c3ccccc3)cc2C(=O)N1c1ccc2c(c1)OCCO2`, the “% Inhibition” value was 58%.
With `c1ccc(Nc2nc(-c3ccccc3)cc(-c3ccccc3)n2)cc1` the “% Inhibition” value was 3%.
With `CCn1cc(CN2C(=O)C3CCCCC3C2=O)c(C)n1` (stereo unspecified) the “% Inhibition” value was -3%.
With `CCOC(=O)C(Nc1cccc(NC(C(=O)OCC)C(=O)OCC)c1)C(=O)OCC` the “% Inhibition” value was -16%.
